Where “and” joins values, the source holds several entries; their conditions need not be identical. Equal values may be shown once. Inconclusive results are not listed. Unmarked numbers belong to inactive results. Calls of active or inactive are those of the source. Calls follow the shape of the dose curve; as a rule, active = well fitted cell-killing curve with a large enough effect; inconclusive = small, poorly fitted or top-dose-only effect, or effect the other way; inactive = no such curve, though single readings can be large or run the other way.
Test: Viability qHTS for spleen associated tyrosine kinase inhibitor (SYKi) drug resistant MV4-11 cells (AID 1963824); also: nearly all actives have a fitted effect of over 35% in size
Conditions: SYKi-resistant MV4-11 viability, CellTiter-Glo, 72 h; series mostly up to 45 µM; viability, % of control: at the top concentration
In short: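 SYK inhibitor-resistant MV4-11 AML cells, 500 per well, added to predispensed compounds and incubated 72 hr at 37 C, 5% CO2. Viability measured by CellTiter-Glo luminescence after 10 min at room temperature.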
Potency is read from the fitted curve at half-maximal effect.

Row | SMILES | Potency | viability, % of control
1 | Cc1cc(OCCCc2c3n(c4c(-c5c(C)nn(C)c5C)c(Cl)ccc24)[C@H](C)CN(c2cn(C)c4ccc(C(=O)O)cc24)C3=O)cc(C)c1Cl | 0.662 µM (active) | 
2 | CCN1CCN(c2cc(-c3ccc(F)cc3)c3c(n2)CCCCCC3)CC1 |  | 83.5% [at 17.3 µM]
3 | CCOC(=O)[C@H](CCc1ccccc1)N[C@@H](C)C(=O)N1[C@H](C(=O)O)C[C@@H]2CCC[C@@H]21 |  | 87.5%
4 | Brc1c(NC2=NCCN2)ccc2nccnc12 |  | 83.6%
5 | CC(=O)N[C@H]1[C@H](O[C@@H]2c3ccc(c(Cl)c3)Oc3cc4cc(c3O[C@@H]3O[C@H](CO)[C@@H](O)[C@H](O)[C@H]3NC(=O)CCCCCCCC(C)C)Oc3ccc(cc3Cl)C[C@H]3NC(=O)[C@H](N)c5ccc(O)c(c5)Oc5cc(O)cc(c5)[C@H](NC3=O)C(=O)N[C@H]4C(=O)N[C@H]3C(=O)N[C@@H]2C(=O)N[C@@H](C(=O)O)c2cc(O)cc(O[C@H]4O[C@H](CO)[C@@H](O)[C@H](O)[C@@H]4O)c2-c2cc3ccc2O)O[C@H](CO)[C@@H](O)[C@@H]1O |  | 86.4%
6 | CCC1Nc2cc(Cl)c(S(N)(=O)=O)cc2S(=O)(=O)N1 (stereo not given) |  | 79.8%
7 | O=C(/C=C/c1cccc(S(=O)(=O)Nc2ccccc2)c1)NO | 282 nM (active) and 332 nM (active) | 
8 | Nc1ccc(C(=O)OCC(O)CO)cc1 (stereo not given) |  | 79.8%
9 | CO[C@@]1(NC(=O)C(C(=O)O)c2ccc(O)cc2)C(=O)N2C(C(=O)O)=C(CSc3nnnn3C)CO[C@@H]21 (stereo not given in full) |  | 57.5%
10 | Cc1ccc(-c2ncc(Cl)cc2-c2ccc(S(C)(=O)=O)cc2)cn1 |  | 80.1%
11 | CNCc1ccc(-c2cc(-c3nc(-c4ccc(S(=O)(=O)C(C)C)cc4)cnc3N)on2)cc1 | 0.326 µM (active) | 
12 | CCCCCCCCCCCCCCCC[N+](C)(C)CCN(Cc1ccc(OC)cc1)c1ncccn1 | 2.11 µM (active) | 
13 | NCC1CCN(c2nccc(-c3ccc4ccccc4c3)n2)CC1 | 1.16 µM (active) | 
14 | O=C(O)c1ccccc1C(=O)Nc1ccc(S(=O)(=O)Nc2nccs2)cc1 |  | 70.6%
15 | CCN[C@H]1CN(CCCOC)S(=O)(=O)c2sc(S(N)(=O)=O)cc21 |  | 85.8%
16 | CNC(=O)[C@H](Cc1c[nH]c2ccccc12)NC(=O)[C@@H](CC(=O)NO)CC(C)C | 10.5 µM (active) | 
17 | CC[C@@H](C)Nc1cc(C(=O)NC2CC3CC[C@@H](C2)N3c2ccc(C(=O)C3CC3)cn2)c(C)cc1C(N)=O (stereo not given in full) | 0.0259 µM (active) | 
18 | O=C(O)C(S)C(S)C(=O)O (stereo not given) |  | 77.4%

Row | SMILES | Potency | viability, % of control
19 | O=[N+]([O-])c1ccc(O)c2ncccc12 | 7.5 µM (active) and 4.68 µM (active) | 
20 | Cc1cc(-c2nc3cc(F)ccc3s2)ccc1NC(=O)[C@@H](N)CCCCN | 2.59 µM (active) | 
21 | Cc1ccc([N+](=O)[O-])cc1S(=O)(=O)N(C)/N=C/c1cnc2ccc(Br)cn12 | 16.4 nM (active) and 46.8 nM (active) | 
22 | C[C@H]1[C@H](O)O[C@@H]2O[C@@]3(C)CC[C@H]4[C@H](C)CC[C@@H]1[C@@]24OO3 | 0.731 µM (active) | 
23 | C[N+](C)(C)CCOC(=O)CCC(=O)OCC[N+](C)(C)C |  | 90.9%
24 | Cc1c(-c2ccccc2)oc2c(C(=O)OCCN3CCCCC3)cccc2c1=O |  | 76.1%
25 | O=C1NCCN1CCN1CCC(c2cn(-c3ccc(F)cc3)c3ccc(Cl)cc23)CC1 | 1.19 µM (active) | 
26 | Cc1ccc(S(=O)(=O)Cc2nc(-c3ccc(C(=O)NCc4cccnc4)cc3)oc2C)cc1 | 0.0105 µM (active) | 
27 | O=C(CCCCCCNC(=O)c1cnc(N(c2ccccc2)c2ccccc2Cl)nc1)NO | 2.63 µM (active) | 
28 | O=C(O)CNC(=O)c1nc(Cl)c2ccccc2c1O |  | 75.6%
29 | O=[N+]([O-])c1cncn1CCN1CCOCC1 |  | 59.6%
30 | C[C@@H](OC[C@@]1(c2ccccc2)CC[C@]2(CCC(=O)N2)CN1)c1cc(C(F)(F)F)cc(C(F)(F)F)c1 | 7.42 µM (active) | 
31 | C=CCc1cccc(/C=N/NC(=O)CN2CCN(Cc3ccccc3)CC2)c1O | 6.61 µM (active) | 
32 | Cc1ccc(C(C)OC(=O)C2(C)CCC(C(=O)O)C2(C)C)cc1 (stereo not given) |  | 60.5%
33 | c1ccc(Cn2c(-c3ccc(OCC(C4CCNCC4)n4c(-c5ccccc5)nc5ccccc54)cc3)nc3ccccc32)cc1 (stereo not given) | 7.42 µM (active) | 
34 | CC/C=C(\C(=O)N[C@@H]1C(=O)N2C(C(=O)OCOC(=O)C(C)(C)C)=C(COC(N)=O)CS[C@H]12)c1csc(N)n1 |  | 70.2%
35 | CN1CC(=O)N2[C@H](c3ccc4c(c3)OCO4)c3[nH]c4ccccc4c3C[C@@H]2C1=O |  | 93.5%
